Test results: PubChem BioAssay AID1159580 (chemical genetic matrix, 2015)
In all, about 5,500 compounds went through this assay and about 2,000 (36%) were called active. Another 18% or so got no clear call; they are omitted. Rule as the data show it: active = normalized growth mostly below about 0.91 (no sharp cut-off); inconclusive = no clear call, values can overlap the other calls; inactive = mostly above about 0.92. The list shows a part of the results.

Test: chemical genetic growth profiling, strain panel (AID 1159580);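 also: tested at 20 µM; growth read once vehicle control cultures reached saturation at 30 °C; 1 = growth at the plate median or of vehicle wells; lower values mean less growth of the strain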
Conditions: growth OD

Measured: normalized growth

O=C(O[C@@H]1Cc2c(O)cc(O)cc2O[C@@H]1c1cc(O)c(O)c(O)c1-c1c([C@H]2Oc3cc(O)cc(O)c3C[C@H]2O)cc(O)c(O)c1O)c1cc(O)c(O)c(O)c1
inactive: S. cerevisiae deletion strains, locus YJL187C, strain SWE1, hits give low values 0.981 | S. cerevisiae deletion strains, locus YKL009W, strain mrt4, hits give low values 1.08 | S. cerevisiae deletion strains, locus YKL068W, hits give low values 1.03 | S. cerevisiae deletion strains, locus YKL085W, strain MDH1 (second series), hits give low values 0.994 | S. cerevisiae deletion strains, locus YKL085W, strain MDH1, hits give low values 0.994 | S. cerevisiae deletion strains, locus YKL160W, strain elf1, hits give low values 0.968 | S. cerevisiae deletion strains, locus YKR026C, strain gcn3, hits give low values 1.03 | S. cerevisiae deletion strains, locus YKR091W, strain srl3, hits give low values 1.02 | S. cerevisiae deletion strains, locus YLL001W, strain dnm1, hits give low values 0.986 | S. cerevisiae deletion strains, locus YLL026W, hits give low values 1.03 | S. cerevisiae deletion strains, locus YLL041C, strain sdh2, hits give low values 1.04 | S. cerevisiae deletion strains, locus YLR027C, strain aat2, hits give low values 1 | S. cerevisiae deletion strains, locus YLR221C, strain rsa3, hits give low values 0.989 | S. cerevisiae deletion strains, locus YLR258W, strain gsy2, hits give low values 1.02 | S. cerevisiae deletion strains, locus YLR262C, strain YPT6 (second series), hits give low values 0.89 | S. cerevisiae deletion strains, locus YLR320W, strain mms22, hits give low values 1.01 | S. cerevisiae deletion strains, locus YLR342W, strain FKS1, hits give low values 0.957 | S. cerevisiae deletion strains, locus YLR357W, strain rsc2, hits give low values 0.9 | S. cerevisiae deletion strains, locus YLR370C, strain arc18, hits give low values 1 | S. cerevisiae deletion strains, locus YLR384C, strain iki3, hits give low values 1.02 | S. cerevisiae deletion strains, locus YML120C, strain ndi1, hits give low values 1 | S. cerevisiae deletion strains, locus YMR078C, strain ctf18, hits give low values 0.927 | S. cerevisiae deletion strains, locus YMR125W, strain sto1, hits give low values 1.04 | S. cerevisiae deletion strains, locus YMR129W, hits give low values 1.02 | S. cerevisiae deletion strains, locus YMR205C, strain PFK2, hits give low values 0.978 | S. cerevisiae deletion strains, locus YMR231W, strain pep5, hits give low values 0.942 | S. cerevisiae deletion strains, locus YNL071W, strain lat1, hits give low values 1.02 | S. cerevisiae deletion strains, locus YNL248C, strain rpa49, hits give low values 1.02 | S. cerevisiae deletion strains, locus YNL250W, strain rad50, hits give low values 0.963 | S. cerevisiae deletion strains, locus YNL271C, strain bni1, hits give low values 0.974 | S. cerevisiae deletion strains, locus YNL298W, strain CLA4, hits give low values 1 | S. cerevisiae deletion strains, locus YNL322C, strain KRE1 (second series), hits give low values 1.03 | S. cerevisiae deletion strains, locus YNR049C, strain mso1, hits give low values 1.03 | S. cerevisiae deletion strains, locus YOL012C, strain htz1 0.228 | S. cerevisiae deletion strains, locus YOR001W, strain rrp6, hits give low values 0.981 | S. cerevisiae deletion strains, locus YOR070C, strain gyp1, hits give low values 0.972 | S. cerevisiae deletion strains, locus YOR080W, strain dia2, hits give low values 1.02 | S. cerevisiae deletion strains, locus YOR083W, strain WHI5, hits give low values 0.937 | S. cerevisiae deletion strains, locus YOR265W, strain rbl2, hits give low values 0.984 | S. cerevisiae deletion strains, locus YOR270C, strain vph1, hits give low values 0.977 | S. cerevisiae deletion strains, locus YOR290C, strain snf2, hits give low values 0.989 | S. cerevisiae deletion strains, locus YPL078C, strain atp4, hits give low values 0.99 | S. cerevisiae deletion strains, locus YPL106C, strain sse1, hits give low values 0.941 | S. cerevisiae deletion strains, locus YPL240C, strain hsp82, hits give low values 1 | S. cerevisiae deletion strains, locus YPR119W, strain clb2, hits give low values 0.981 | S. cerevisiae deletion strains, locus YPR141C, strain kar3, hits give low values 0.988
active: S. cerevisiae deletion strains, locus YJL187C, strain SWE1 (second series), hits give low values 0.0786 | S. cerevisiae deletion strains, locus YKL190W, strain CNB1, hits give low values 0.0679 | S. cerevisiae deletion strains, locus YKR001C, strain vps1, hits give low values 0.487 | S. cerevisiae deletion strains, locus YLR039C, strain RIC1, hits give low values 0.136 | S. cerevisiae deletion strains, locus YLR058C, strain SHM2, hits give low values 0.0917 | S. cerevisiae deletion strains, locus YLR102C, strain apc9, hits give low values 0.885 | S. cerevisiae deletion strains, locus YLR262C, strain YPT6, hits give low values 0.222 | S. cerevisiae deletion strains, locus YLR268W, strain sec22, hits give low values 0.225 | S. cerevisiae deletion strains, locus YLR330W, strain CHS5, hits give low values 0.488 | S. cerevisiae deletion strains, locus YLR371W, strain rom2, hits give low values 0.667 | S. cerevisiae deletion strains, locus YLR418C, strain cdc73, hits give low values 0.238 | S. cerevisiae deletion strains, locus YML016C, strain PPZ1, hits give low values 0.0734 | S. cerevisiae deletion strains, locus YML032C, strain rad52, hits give low values 0.808 | S. cerevisiae deletion strains, locus YML124C, strain tub3, hits give low values 0.733 | S. cerevisiae deletion strains, locus YMR058W, strain fet3, hits give low values 0.455 | S. cerevisiae deletion strains, locus YMR223W, strain ubp8, hits give low values 0.571 | S. cerevisiae deletion strains, locus YMR263W, strain SAP30, hits give low values 0.386 | S. cerevisiae deletion strains, locus YMR307W, strain GAS1, hits give low values 0.343 | S. cerevisiae deletion strains, locus YNL067W, strain RPL9B, hits give low values 0.138 | S. cerevisiae deletion strains, locus YNL128W, strain TEP1, hits give low values 0.0913 | S. cerevisiae deletion strains, locus YNL153C, strain GIM3, hits give low values 0.201 | S. cerevisiae deletion strains, locus YNL209W, strain ssb2, hits give low values 0.822 | S. cerevisiae deletion strains, locus YNL233W, strain BNI4, hits give low values 0.299 | S. cerevisiae deletion strains, locus YNL307C, strain MCK1, hits give low values 0.831 | S. cerevisiae deletion strains, locus YNR052C, strain pop2, hits give low values 0.246 | S. cerevisiae deletion strains, locus YOL006C, strain TOP1, hits give low values 0.168 | S. cerevisiae deletion strains, locus YOL147C, strain pex11, hits give low values 0.662 | S. cerevisiae deletion strains, locus YOR061W, strain CKA2, hits give low values 0.163 | S. cerevisiae deletion strains, locus YOR069W, strain VPS5, hits give low values 0.128 | S. cerevisiae deletion strains, locus YOR106W, strain vam3, hits give low values 0.817 | S. cerevisiae deletion strains, locus YOR136W, strain idh2, hits give low values 0.645 | S. cerevisiae deletion strains, locus YOR144C, strain elg1, hits give low values 0.774 | S. cerevisiae deletion strains, locus YOR184W, strain ser1, hits give low values 0.346 | S. cerevisiae deletion strains, locus YOR316C, strain cot1, hits give low values 0.863 | S. cerevisiae deletion strains, locus YPL051W, strain arl3, hits give low values 0.822 | S. cerevisiae deletion strains, locus YPR163C, strain tif3, hits give low values 0.756 | S. cerevisiae deletion strains, locus YPR167C, strain met16, hits give low values 0.785 | S. cerevisiae deletion strains, strain wtn01, hits give low values 0.335 | S. cerevisiae strains, strain wild type, hits give low values 0.0644
